The supplement of paper PMC11732987, “Enantioselective OTUD7B fragment discovery through chemoproteomics screening and high-throughput optimisation” (Communications Chemistry, 2025)

Columns and labels:
Test in all cases: log2 ratio of Biotin-Ahx-Ub-VS probe labelling (fragment/DMSO); higher = less target engagement (more negative = stronger competition), active = hit call of the paper (q ≤ 0.05, log2 ratio ≤ -1)
Settings in all cases: compound concentration: 200 uM; treatment time: 3 h
USP34 = USP34 (UniProt Q70CQ2)
USP34, sequence (Q70CQ2 whole entry, the tested form may be a part): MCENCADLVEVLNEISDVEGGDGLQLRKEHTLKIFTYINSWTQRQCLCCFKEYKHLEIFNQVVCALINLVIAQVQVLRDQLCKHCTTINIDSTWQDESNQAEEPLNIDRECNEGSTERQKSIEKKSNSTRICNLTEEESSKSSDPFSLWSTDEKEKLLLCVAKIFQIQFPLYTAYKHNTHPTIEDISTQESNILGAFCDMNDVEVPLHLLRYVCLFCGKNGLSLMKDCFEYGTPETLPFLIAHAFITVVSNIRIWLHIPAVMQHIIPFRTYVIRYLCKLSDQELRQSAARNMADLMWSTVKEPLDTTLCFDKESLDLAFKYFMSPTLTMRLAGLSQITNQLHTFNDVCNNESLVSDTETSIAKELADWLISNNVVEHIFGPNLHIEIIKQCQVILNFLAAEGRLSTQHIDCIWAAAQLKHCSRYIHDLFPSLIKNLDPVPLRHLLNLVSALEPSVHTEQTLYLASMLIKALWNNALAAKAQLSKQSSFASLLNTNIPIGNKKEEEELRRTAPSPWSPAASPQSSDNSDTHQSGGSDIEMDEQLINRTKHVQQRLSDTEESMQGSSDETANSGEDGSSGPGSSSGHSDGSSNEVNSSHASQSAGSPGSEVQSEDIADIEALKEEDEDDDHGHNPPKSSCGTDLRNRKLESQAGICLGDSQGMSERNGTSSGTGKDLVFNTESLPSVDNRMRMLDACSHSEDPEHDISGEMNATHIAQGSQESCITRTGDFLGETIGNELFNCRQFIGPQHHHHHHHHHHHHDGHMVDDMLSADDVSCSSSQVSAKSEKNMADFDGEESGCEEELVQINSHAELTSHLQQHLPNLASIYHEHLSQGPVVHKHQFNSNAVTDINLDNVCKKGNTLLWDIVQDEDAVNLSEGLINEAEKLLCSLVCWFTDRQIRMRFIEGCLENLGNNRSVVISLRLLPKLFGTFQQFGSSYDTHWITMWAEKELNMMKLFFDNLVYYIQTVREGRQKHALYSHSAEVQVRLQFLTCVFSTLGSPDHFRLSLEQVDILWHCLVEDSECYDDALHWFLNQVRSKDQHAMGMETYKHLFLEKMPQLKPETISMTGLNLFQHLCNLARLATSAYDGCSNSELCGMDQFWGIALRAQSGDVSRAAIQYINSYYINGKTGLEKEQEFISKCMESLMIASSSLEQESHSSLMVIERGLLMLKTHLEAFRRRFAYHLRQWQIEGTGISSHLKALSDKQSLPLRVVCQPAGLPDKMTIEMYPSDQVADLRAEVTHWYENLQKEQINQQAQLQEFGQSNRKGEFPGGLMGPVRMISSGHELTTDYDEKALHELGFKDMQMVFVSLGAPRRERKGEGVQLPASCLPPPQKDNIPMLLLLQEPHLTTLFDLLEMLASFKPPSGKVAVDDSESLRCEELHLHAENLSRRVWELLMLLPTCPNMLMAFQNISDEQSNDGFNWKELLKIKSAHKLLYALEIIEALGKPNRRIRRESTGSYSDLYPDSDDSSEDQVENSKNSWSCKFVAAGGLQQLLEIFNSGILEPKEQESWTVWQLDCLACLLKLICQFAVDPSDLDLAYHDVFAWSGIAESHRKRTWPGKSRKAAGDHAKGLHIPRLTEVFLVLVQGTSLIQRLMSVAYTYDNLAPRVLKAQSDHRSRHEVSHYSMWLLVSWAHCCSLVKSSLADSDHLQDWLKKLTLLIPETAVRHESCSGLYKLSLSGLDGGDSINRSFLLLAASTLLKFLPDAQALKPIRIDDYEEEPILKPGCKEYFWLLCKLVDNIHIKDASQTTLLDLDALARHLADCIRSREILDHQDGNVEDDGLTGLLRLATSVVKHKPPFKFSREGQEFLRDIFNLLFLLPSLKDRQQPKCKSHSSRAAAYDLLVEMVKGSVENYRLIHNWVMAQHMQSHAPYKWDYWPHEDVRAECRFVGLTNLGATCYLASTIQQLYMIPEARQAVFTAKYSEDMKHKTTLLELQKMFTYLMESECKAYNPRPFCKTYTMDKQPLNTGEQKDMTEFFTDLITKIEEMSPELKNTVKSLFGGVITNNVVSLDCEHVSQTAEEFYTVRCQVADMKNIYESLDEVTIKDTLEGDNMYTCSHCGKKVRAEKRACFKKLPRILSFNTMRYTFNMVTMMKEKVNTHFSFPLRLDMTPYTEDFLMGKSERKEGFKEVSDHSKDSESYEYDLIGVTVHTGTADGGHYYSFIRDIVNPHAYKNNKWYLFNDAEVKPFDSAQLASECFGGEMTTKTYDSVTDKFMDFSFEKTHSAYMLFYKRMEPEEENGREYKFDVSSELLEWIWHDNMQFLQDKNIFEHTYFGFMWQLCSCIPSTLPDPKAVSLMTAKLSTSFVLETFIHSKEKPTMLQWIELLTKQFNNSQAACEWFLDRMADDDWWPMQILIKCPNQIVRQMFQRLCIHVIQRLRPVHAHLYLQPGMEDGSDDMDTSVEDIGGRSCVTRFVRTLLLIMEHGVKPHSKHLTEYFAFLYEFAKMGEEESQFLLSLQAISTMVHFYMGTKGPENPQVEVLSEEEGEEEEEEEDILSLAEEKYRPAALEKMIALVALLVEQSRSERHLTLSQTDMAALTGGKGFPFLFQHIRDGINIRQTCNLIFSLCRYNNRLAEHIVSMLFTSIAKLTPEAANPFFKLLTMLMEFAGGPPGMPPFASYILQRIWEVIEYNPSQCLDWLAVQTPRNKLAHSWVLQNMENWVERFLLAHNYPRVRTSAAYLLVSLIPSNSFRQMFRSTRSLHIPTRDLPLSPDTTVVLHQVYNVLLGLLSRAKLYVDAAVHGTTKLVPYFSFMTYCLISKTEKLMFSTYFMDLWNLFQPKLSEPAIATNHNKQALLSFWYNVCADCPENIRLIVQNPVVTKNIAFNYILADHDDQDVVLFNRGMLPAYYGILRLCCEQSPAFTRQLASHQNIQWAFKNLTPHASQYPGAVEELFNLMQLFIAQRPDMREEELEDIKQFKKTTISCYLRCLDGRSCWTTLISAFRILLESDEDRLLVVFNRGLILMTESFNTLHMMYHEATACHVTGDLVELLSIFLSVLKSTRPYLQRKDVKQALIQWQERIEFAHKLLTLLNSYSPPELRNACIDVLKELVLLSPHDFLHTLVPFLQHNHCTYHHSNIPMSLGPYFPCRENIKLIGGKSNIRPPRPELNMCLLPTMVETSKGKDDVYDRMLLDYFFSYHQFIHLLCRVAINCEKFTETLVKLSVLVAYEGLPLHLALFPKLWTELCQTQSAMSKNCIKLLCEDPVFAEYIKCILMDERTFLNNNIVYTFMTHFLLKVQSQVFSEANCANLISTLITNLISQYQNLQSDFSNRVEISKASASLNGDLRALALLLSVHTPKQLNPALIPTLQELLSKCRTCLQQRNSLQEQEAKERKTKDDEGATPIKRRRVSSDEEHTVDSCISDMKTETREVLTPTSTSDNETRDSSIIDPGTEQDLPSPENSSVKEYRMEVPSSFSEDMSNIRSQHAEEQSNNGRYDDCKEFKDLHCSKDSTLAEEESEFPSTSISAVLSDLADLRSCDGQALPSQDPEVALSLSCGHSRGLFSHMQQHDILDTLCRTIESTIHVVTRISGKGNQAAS
Method in brief: (§1)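 Using Biotin-Ahx-Ub-VS at 0.5 µM final for 1 h, DUBs were labelled in HEK293T lysate (495 µg per sample) that had first been treated in triplicate with fragment at 200 µM or vehicle for 3 h. NeutrAvidin enrichment, LysC and trypsin digestion and diaPASEF LC-MS/MS followed. Spectronaut label-free quantities were global-median-normalised. Values are average log2 fragment/vehicle ratios by unpaired t-test, using proteins with ≥2 unique peptides.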

USP36 = target: T1, USP36 (UniProt Q9P275)
T1 sequence (whole entry): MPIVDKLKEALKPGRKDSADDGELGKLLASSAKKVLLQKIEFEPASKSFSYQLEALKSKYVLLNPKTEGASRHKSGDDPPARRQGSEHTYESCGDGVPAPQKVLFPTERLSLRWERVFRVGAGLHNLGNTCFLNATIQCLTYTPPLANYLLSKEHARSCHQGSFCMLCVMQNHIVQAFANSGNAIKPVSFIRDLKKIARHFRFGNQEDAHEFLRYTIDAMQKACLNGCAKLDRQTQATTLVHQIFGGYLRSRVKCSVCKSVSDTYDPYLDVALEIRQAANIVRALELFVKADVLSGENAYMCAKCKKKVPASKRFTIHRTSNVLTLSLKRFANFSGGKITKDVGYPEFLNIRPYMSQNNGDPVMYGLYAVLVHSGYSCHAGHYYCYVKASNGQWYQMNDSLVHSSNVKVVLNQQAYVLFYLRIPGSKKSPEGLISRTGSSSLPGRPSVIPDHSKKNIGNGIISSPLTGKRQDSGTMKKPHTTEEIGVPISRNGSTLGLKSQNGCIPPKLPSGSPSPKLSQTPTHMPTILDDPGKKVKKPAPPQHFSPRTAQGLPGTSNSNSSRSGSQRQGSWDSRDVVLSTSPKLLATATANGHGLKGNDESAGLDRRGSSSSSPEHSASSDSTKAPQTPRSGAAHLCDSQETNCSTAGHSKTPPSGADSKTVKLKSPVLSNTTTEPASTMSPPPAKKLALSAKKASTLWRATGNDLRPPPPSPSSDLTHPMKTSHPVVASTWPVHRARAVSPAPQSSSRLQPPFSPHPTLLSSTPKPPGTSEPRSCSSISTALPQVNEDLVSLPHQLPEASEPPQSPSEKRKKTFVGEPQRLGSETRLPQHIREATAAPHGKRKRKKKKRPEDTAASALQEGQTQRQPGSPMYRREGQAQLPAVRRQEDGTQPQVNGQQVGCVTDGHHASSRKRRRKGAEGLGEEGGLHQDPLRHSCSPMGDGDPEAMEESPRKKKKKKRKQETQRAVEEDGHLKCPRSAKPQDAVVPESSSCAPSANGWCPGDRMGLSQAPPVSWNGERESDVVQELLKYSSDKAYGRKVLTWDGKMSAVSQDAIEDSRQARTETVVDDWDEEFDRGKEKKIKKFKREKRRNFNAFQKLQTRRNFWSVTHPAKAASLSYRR
Method in brief: as §1

USP38 = target: T2, USP38 (UniProt Q8NB14)
T2 sequence (whole entry): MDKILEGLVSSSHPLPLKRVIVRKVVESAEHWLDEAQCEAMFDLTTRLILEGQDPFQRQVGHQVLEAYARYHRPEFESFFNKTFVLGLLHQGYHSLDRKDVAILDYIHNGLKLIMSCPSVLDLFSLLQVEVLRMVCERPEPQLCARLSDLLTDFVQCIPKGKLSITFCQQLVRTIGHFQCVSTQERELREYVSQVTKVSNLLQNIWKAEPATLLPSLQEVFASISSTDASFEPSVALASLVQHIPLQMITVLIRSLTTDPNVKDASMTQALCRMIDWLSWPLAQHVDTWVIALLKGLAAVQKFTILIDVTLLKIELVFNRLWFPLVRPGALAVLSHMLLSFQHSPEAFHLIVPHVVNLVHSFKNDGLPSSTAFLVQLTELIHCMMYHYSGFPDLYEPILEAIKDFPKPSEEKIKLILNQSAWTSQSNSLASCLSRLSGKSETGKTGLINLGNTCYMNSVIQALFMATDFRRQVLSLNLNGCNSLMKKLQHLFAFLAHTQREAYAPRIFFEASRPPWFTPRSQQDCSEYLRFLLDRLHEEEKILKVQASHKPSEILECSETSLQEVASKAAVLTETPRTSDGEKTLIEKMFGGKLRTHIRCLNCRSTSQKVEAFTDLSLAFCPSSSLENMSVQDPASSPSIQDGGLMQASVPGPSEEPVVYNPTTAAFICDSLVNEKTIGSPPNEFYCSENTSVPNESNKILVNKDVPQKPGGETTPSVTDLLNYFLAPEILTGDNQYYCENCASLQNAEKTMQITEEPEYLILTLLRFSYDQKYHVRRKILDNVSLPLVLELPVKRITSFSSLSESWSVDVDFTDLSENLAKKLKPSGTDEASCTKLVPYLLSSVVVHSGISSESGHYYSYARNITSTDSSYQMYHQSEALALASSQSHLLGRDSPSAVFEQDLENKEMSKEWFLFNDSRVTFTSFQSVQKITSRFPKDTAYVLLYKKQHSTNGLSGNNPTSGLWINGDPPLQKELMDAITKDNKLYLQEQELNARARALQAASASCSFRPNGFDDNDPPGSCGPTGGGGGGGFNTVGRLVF
Method in brief: as §1

USP39 = target: T3, USP39 (UniProt Q53GS9)
T3 sequence (whole entry): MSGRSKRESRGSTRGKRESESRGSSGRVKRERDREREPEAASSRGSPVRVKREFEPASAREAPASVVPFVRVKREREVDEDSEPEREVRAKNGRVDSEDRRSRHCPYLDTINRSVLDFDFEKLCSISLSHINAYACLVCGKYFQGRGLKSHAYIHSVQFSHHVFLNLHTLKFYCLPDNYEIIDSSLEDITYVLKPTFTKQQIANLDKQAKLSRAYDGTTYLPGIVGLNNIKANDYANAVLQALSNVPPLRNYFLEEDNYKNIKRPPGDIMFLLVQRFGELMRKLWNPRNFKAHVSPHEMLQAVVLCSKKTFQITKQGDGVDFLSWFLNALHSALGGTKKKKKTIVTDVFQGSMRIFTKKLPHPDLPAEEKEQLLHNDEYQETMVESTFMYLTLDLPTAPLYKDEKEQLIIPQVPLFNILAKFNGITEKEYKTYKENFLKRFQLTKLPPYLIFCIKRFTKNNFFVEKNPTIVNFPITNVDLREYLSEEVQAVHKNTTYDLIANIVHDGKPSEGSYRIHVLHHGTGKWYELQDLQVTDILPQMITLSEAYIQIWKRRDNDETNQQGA
Method in brief: as §1

USP4 = target: T4, USP4 (UniProt Q13107)
T4 sequence (whole entry): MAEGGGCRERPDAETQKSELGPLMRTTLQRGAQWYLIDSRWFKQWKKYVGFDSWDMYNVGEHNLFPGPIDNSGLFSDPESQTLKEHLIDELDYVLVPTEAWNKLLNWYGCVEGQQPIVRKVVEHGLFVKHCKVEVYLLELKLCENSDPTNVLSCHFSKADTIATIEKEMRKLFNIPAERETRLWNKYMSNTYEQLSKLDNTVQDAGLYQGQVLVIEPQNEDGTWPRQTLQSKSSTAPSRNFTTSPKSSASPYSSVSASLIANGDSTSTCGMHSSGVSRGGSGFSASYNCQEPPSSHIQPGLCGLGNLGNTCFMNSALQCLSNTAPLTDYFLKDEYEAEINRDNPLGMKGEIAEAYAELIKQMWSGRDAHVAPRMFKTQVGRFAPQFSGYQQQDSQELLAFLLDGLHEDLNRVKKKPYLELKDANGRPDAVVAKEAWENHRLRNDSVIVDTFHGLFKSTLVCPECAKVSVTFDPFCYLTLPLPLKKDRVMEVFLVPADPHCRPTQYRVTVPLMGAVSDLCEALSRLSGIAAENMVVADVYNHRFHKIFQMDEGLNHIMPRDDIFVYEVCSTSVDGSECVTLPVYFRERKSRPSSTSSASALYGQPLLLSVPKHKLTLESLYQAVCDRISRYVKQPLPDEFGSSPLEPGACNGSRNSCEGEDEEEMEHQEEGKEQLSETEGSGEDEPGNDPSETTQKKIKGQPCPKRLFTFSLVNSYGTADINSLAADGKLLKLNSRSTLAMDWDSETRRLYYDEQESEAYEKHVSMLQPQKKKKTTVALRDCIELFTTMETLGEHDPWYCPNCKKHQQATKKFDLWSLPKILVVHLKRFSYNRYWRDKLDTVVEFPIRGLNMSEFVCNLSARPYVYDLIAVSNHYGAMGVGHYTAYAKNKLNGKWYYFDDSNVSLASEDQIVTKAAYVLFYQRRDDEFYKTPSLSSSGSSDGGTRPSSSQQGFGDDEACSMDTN
Method in brief: as §1

Measured: log2 ratio of Biotin-Ahx-Ub-VS probe labelling

O=C(CCl)N1CCOC2(CCC2)CC1
inactive: USP34 -0.139 | USP36 -0.163 | USP38 -0.056 | USP39 0.138 | USP4 -0.409
